Consider 40 sequences from the OligoGym collection.
Further: reference of the scale not given here.

The first test has as its target SLC6A17. Nature of the test: pooled miR-30 sensor sort-seq; sequence = guide strand. The settings on record: shRNA.
For TTCTCGACCACACACTTCTCAT, the sensor-assay potency score (higher = more potent) was -1.03.
On to AAGAAGAACATGACGGACCAGA, for which the sensor-assay potency score (higher = more potent) is 0.0729.
Still for that read-out and setting: then TTCTTGGTTCCATAAATCCAGG, with -1.41.
The same measure, in the same setting: then TTGTAGGACACGGAGAGGGTGT, with -0.674; and TTTCTCAGCATTCTCGACCACA, with -0.65.
TATAGTAGAGTGTCTCTCCTGG displayed a sensor-assay potency score (higher = more potent) of 0.772.
Take TTGTCCTGCTTATTGTAGCTGG: the sensor-assay potency score (higher = more potent) is -0.728.

The next test addresses SLC6A18. Described as above. The settings on record: shRNA.
Regarding ATTGTCGAAAATCTCCAGCCAG, the sensor-assay potency score (higher = more potent) is -0.569.
As for ATTAGTTGCTTTGAACCCCAGG, the sensor-assay potency score (higher = more potent) is -0.521.
The sequence TAGAGCTTCTCCTGACGCGAGG returned a sensor-assay potency score (higher = more potent) of -1.31.
Same read-out and setting: then TGAAGTAAATCACCTTCCCTGT, with -0.768; and TAAACGACACCCACAACCTCGA, with -0.526.
Same read-out and setting: then TTGTCGAAAATCTCCAGCCAGT, with -1.14; and TTGTATCTCAGTGGCTTCCAGA, with -0.724; and TTCAGTGTCTGCCGGTACCAGA, with -1.1.
With TGAACAAGTAGATGAGTCCTTT, the sensor-assay potency score (higher = more potent) is -0.149.
In turn, TTGTAGTACAGGCTGATCAGGA showed a sensor-assay potency score (higher = more potent) of -0.436.
The same measure, in the same setting: with ATGGTGTTGTAGTACAGGCTGA the figure was -0.98.

The next test concerns the target SLC6A3. Described as above. The settings on record: shRNA.
The sequence TATTCTTGTAAACAAAAACTGC had a sensor-assay potency score (higher = more potent) of -1.01.
In turn, TTTTGTAGCACAGGTAGGGGAA registered a sensor-assay potency score (higher = more potent) of -0.466.
Still for that read-out and setting: then TTCGCAAACATAAAAACTGTTG, with -1.05; and TAGCAGTTGTTGGTGAACTTGT, with -0.216; and TTTCCTGGTGAGACATACCAGG, with -1.03.
The same measure, in the same setting: with TTGTTGGTGAACTTGTTGTAGC the figure was -0.855; with TTACAGCAACACAAGACACGGC, 0.179; with TATTGATGTGGCACGCACCTGA, -0.154.
Still for that read-out and setting: then TAGATGATGAAGATCAGCCCTG, with -0.145.
The sequence TTGGTGAACTTGTTGTAGCTGG registered a sensor-assay potency score (higher = more potent) of 0.547.
In the case of ATCTGCTGGATGTCGTCGCTGA, the sensor-assay potency score (higher = more potent) was -0.478.
As for TTTTTGTAGCACAGGTAGGGGA, the sensor-assay potency score (higher = more potent) was -0.961.

The next test has as its target SLC7A11. Described as above. To be noted: shRNA.
The sequence TAATGGACCAAAGACTTCCAAA gave a sensor-assay potency score (higher = more potent) of -1.33.
TTCAGTAACAAAGTTGAGGTAA displayed a sensor-assay potency score (higher = more potent) of 0.0391.
On the same count and under the same terms, with TAAAGTTCTGCGTTTGACCTTT the figure was 0.169.
On to TAATTAGCTGCATAACTCCAGG, for which the sensor-assay potency score (higher = more potent) was -0.703.
Still for that read-out and setting: with ATAATTATCAGAATTGCTGTGA the figure was 0.593.
On the same count and under the same terms, with TTTGTATCGAAGATAAATCAGC the figure was -1.16.
Still for that read-out and setting: with TACTTCTTCAGTAACAAAGTTG the figure was -0.481; with TTTAGGACCATCACTACAGTTA, -0.265.
Sequence TTCTTCAGTAACAAAGTTGAGG gave a sensor-assay potency score (higher = more potent) of -0.835.
The sequence TAATACTTGAATCTCTTCCTGA returned a sensor-assay potency score (higher = more potent) of 0.636.
